From PubChem BioAssay (NCATS)
Inconclusive results are not listed. A call without a number means that no potency is given here. Unmarked numbers belong to inactive results. The source made the active and inactive calls. The call rests on the fitted dose curve; in most records, active means well fitted curve in the direction sought with a large enough effect; inconclusive means small, poorly fitted or top-dose-only effect, or another doubt; inactive means no such curve, though single readings can be large; an effect the other way counts as inactive or inconclusive.

Target: Rap guanine nucleotide exchange factor 4 (Homo sapiens) (UniProt Q8WZA2)
Sequence (Q8WZA2 whole entry, looked up): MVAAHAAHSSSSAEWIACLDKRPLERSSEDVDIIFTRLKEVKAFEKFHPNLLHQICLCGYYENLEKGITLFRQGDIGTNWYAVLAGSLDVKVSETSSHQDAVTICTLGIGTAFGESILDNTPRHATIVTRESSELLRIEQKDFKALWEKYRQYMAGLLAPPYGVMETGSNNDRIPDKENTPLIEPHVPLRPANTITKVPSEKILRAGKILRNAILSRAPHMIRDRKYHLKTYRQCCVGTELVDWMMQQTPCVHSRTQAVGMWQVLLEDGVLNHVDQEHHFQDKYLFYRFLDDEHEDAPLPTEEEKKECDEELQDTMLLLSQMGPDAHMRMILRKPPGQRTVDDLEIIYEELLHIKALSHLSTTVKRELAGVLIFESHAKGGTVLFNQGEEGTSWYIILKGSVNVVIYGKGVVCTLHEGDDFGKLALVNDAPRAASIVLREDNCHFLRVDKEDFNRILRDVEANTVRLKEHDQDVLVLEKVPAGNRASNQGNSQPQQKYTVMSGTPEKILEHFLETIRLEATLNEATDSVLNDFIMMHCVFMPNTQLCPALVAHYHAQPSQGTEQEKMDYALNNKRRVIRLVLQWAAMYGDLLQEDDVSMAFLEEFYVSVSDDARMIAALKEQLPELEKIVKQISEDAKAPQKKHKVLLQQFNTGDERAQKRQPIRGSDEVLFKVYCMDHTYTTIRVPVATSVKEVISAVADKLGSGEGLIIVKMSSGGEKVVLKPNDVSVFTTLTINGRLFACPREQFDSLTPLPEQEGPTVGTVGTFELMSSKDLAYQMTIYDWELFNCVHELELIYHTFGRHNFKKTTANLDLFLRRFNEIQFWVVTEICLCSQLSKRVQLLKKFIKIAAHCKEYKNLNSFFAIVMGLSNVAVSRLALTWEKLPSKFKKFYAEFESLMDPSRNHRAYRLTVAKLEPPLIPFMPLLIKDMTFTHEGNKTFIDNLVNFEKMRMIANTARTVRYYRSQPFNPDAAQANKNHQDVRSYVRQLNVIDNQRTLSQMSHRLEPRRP
Experiment: Confirmatory qHTS for agonist of cAMP-regulated guanine nucleotide exchange factor 4 (EPAC2) (AID 1645884);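 further: nucleotide exchange releases bodipy-GDP from Rap1 and this lowers its fluorescence; nearly all actives have a fitted effect of over 65% in size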
Conditions: EPAC2 GEF activity, Rap1B-BODIPY-GDP fluorescence; series mostly up to 154 µM

Row | Compound | Potency | activation
1 | CCOC(=O)c1c(C)[nH]c(C(=O)C(C)OC(=O)c2ccc(NC(=O)CC#N)cc2)c1C (stereo not given) | inactive | –
2 | Cc1ccc(C2CC(c3cccs3)=NN2C(=O)CSc2nc(=O)n3cc(C)ccc3n2)cc1 (stereo not given) | inactive | –
3 | CC1(c2ccccc2)CC(C)(C)N2C(=O)C(=O)c3cccc1c32 (stereo not given) | – | -2.11% [at 17.1 µM, percent relative to cAMP agonist control]
4 | COc1cccc(/C=C2/NC(=O)N(CC(=O)Nc3ccc(C)cc3)C2=O)c1OCc1cccc(C(=O)O)c1 | inactive | –
5 | CCOC(=O)c1c(NC(=O)c2ccc(S(=O)(=O)N(C)CC3CCCO3)cc2)sc2c1CCN(C)C2 (stereo not given) | inactive | –
6 | CCOC(=O)Cn1nc(C)c(NC(=O)COc2ccccc2[N+](=O)[O-])c1C | – | 1.83% [at 17.1 µM, percent relative to cAMP agonist control]
7 | NS(=O)(=O)c1ccc(N/N=C/c2ccc(C(=O)O)cc2)c([N+](=O)[O-])c1 | inactive | –
8 | COc1ccc(/C=N/NC(=O)c2ccccc2O)cc1Cn1nnc2ccccc21 | inactive | –
9 | O=C(c1ccc(-c2ccccc2Cl)o1)N1CCC1 | – | 0.137% [at 17.1 µM, percent relative to cAMP agonist control]
10 | Fc1ccc2c(-c3cccc(C(F)(F)F)c3)c(-c3ccccc3)ncc2c1 | inactive | –
11 | CCOC(=O)[C@H](C)N1[C@H](C)[C@H](c2ccccc2)Oc2ccc(Cl)cc2S1(=O)=O | – | 3.08% [at 17.1 µM, percent relative to cAMP agonist control]
12 | O=C(O)c1cc(NN=C2c3ccccc3-c3ccccc32)ccc1Cl | inactive | –
13 | CC(c1ccon1)N(C)Cc1cn(C)nc1-c1cccc(Cl)c1 (stereo not given) | inactive | –
14 | CCCCCOC(=O)C1=C(C)Nc2nnnn2C1c1ccccc1Cl (stereo not given) | – | 12.2% [at 17.1 µM, percent relative to cAMP agonist control]
15 | O=C(O)C1Nc2c(Cl)cc(Cl)c(Cl)c2C2C=CCC12 (stereo not given) | inactive | –
16 | CCOC(=O)C1C(=O)C=C(c2ccc(C)cc2)CC1c1ccccc1 (stereo not given) | – | 7.74% [at 17.1 µM, percent relative to cAMP agonist control]
17 | Cc1ccc(O)c(CNc2ccc(S(=O)(=O)Nc3nccs3)cc2)c1 | – | -10.4% [at 17.1 µM, percent relative to cAMP agonist control]
18 | Cn1c(N)c(C(=O)COC(=O)Cc2ccc(Cl)c(Cl)c2)c(=O)n(C)c1=O | inactive | –
19 | CCN(CC)S(=O)(=O)c1ccc2[nH]c(=O)cc(C(=O)Nc3ccc(C)c(S(=O)(=O)N(CC)CC)c3)c2c1 | inactive | –
20 | C[C@@H]1CCCCCCCCC(=O)OCCN1C(=O)OC(C)(C)C | inactive | –
21 | COc1ccc(NC(=O)c2cccnc2NCCc2ccccc2)cc1 | inactive | –
22 | CCCCN(CCCC)Cc1cc(=O)oc2cc(OC)ccc12 | inactive | –
23 | C=C1CC2C(=O)N(Cc3cc(OC)ccc3OC)C(C(=O)OCC)(C(=O)OCC)C1N2C(=O)OC(C)(C)C (stereo not given) | inactive | –
24 | Fc1ccc2cnc(-c3ccccc3)c(-c3ccc(C(F)(F)F)cc3)c2c1 | inactive | –
25 | CCOc1cc(/C=N/O)cc(Br)c1OCc1ccc(Cl)cc1 | inactive | –
26 | O=C1c2ccccc2C(c2nnnn2Cc2ccccc2)N1CCc1c[nH]c2ccccc12 (stereo not given) | inactive | –
27 | Cn1c2ccccc2c2cc(/C=N/NC(=O)c3cc(O)cc(O)c3)ccc21 | inactive | –
28 | CC1=NN(c2nc(-c3ccccc3)cs2)C(=O)C1 | inactive | –
29 | COC1OC(c2ccccc2)=C(c2cnc(N)nc2)c2ccc(F)cc21 (stereo not given) | – | 3.06% [at 17.1 µM, percent relative to cAMP agonist control]
30 | O=C(O)CN1C(=O)/C(=C\c2cc(Br)ccc2OCc2ccccc2Cl)SC1=S | inactive | –

Target: Rap guanine nucleotide exchange factor 3 (Homo sapiens) (UniProt O95398)
Sequence (O95398 whole entry, looked up): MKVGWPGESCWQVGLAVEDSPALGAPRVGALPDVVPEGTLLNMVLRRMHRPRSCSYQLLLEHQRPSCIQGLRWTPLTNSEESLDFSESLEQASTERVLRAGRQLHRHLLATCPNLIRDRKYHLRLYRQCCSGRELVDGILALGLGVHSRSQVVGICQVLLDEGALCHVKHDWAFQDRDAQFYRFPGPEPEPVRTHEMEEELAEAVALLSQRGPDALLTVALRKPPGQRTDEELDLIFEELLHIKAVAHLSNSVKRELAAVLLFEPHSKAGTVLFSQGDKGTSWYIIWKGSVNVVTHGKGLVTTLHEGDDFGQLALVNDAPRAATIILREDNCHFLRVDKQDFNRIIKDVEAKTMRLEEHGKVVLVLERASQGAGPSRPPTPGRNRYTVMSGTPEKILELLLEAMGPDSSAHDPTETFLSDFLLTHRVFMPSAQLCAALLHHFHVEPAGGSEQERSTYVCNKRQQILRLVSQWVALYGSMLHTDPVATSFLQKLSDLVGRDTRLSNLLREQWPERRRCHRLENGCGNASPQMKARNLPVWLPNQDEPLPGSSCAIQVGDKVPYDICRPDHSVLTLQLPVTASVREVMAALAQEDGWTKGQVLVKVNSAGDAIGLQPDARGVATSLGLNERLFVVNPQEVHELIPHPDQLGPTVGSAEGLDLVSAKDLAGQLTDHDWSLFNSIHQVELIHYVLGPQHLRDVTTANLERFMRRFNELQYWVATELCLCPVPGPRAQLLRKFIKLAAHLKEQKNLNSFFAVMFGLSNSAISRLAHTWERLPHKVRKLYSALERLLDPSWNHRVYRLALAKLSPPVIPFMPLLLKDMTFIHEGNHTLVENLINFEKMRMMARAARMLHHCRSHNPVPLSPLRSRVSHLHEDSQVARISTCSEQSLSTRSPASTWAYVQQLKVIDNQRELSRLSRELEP
Experiment: Counterscreen qHTS for antagonist of cAMP-regulated guanine nucleotide exchange factor 3 (EPAC1) (AID 1645888);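 further: fluorescence loss as bound BODIPY-GDP is released from Rap1B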
Conditions: Rap1B-BODIPY-GDP nucleotide exchange, fluorescence; series mostly up to 154 µM
How it was run: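 Rap1B-BODIPY-GDP 250 nM + GDP 50 uM; cpds 7-pt, final 9.74 nM–152 uM (activator mode) or from 7.32 nM upwards (inhibitor mode); RT; FI 480/540 nm at 5 and 30 min, then ± cAMP, reread.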

Row | Compound | Potency | activity change, negative = inhibition
31 | O=C(CSc1nnc(-c2ccco2)c(-c2ccco2)n1)c1ccccc1 | inactive | –
32 | Cc1cc(C(C)(C)C)cc(C)c1COC(=O)c1cccnc1 | inactive | –
33 | O=c1oc2ccccc2n1Cc1ccccc1Cl | inactive | –
34 | Cc1ccc2nc(-c3cccc(Br)c3)c(Cc3ccccn3)n2c1 | inactive | –
35 | CN(CC(=O)Nc1ccc(F)cc1)C(=O)COc1ccc(C(=O)c2ccccc2)cc1 | inactive | –
36 | CCOC(=O)c1c(CC(C)C)csc1NC(=O)COC(=O)c1ccc(O)cc1 | inactive | –
37 | O=C(O)c1ccc(COc2ccccc2/C=C2\NC(=O)N(Cc3ccc(F)cc3)C2=O)cc1 | inactive | –
38 | CCCCn1c(=O)[nH]c(=O)c2c1nc(-c1ccccc1F)n2Cc1ccccc1OC | inactive | –
39 | CCN1CC=C2C(C#N)=C(N)C(C#N)(C#N)C(CCc3ccccc3)C2C1 (stereo not given) | inactive | –
40 | O=[N+]([O-])c1ccc(C=NNc2ccc(S(=O)(=O)O)cc2)cc1 | – | -18.7% [at 30.8 µM]
41 | CCOC(=O)c1c(C)[nH]c(C(=O)C(C)OC(=O)c2ccc(NC(=O)CC#N)cc2)c1C (stereo not given) | inactive | –
42 | Cc1ccc(C2CC(c3cccs3)=NN2C(=O)CSc2nc(=O)n3cc(C)ccc3n2)cc1 (stereo not given) | inactive | –
43 | CC1(c2ccccc2)CC(C)(C)N2C(=O)C(=O)c3cccc1c32 (stereo not given) | – | -4.27% [at 30.8 µM]
44 | COc1cccc(/C=C2/NC(=O)N(CC(=O)Nc3ccc(C)cc3)C2=O)c1OCc1cccc(C(=O)O)c1 | inactive | –
45 | CCOC(=O)c1c(NC(=O)c2ccc(S(=O)(=O)N(C)CC3CCCO3)cc2)sc2c1CCN(C)C2 (stereo not given) | inactive | –
46 | CCOC(=O)Cn1nc(C)c(NC(=O)COc2ccccc2[N+](=O)[O-])c1C | – | -12.5% [at 30.8 µM]
47 | NS(=O)(=O)c1ccc(N/N=C/c2ccc(C(=O)O)cc2)c([N+](=O)[O-])c1 | inactive | –
48 | COc1ccc(/C=N/NC(=O)c2ccccc2O)cc1Cn1nnc2ccccc21 | inactive | –
49 | O=C(c1ccc(-c2ccccc2Cl)o1)N1CCC1 | – | -16.6% [at 30.8 µM]
50 | Fc1ccc2c(-c3cccc(C(F)(F)F)c3)c(-c3ccccc3)ncc2c1 | inactive | –

Row | Compound | Potency | activity change, negative = inhibition
51 | CCOC(=O)[C@H](C)N1[C@H](C)[C@H](c2ccccc2)Oc2ccc(Cl)cc2S1(=O)=O | – | 6.25% [at 30.8 µM]
52 | O=C(O)c1cc(NN=C2c3ccccc3-c3ccccc32)ccc1Cl | inactive | –
53 | CC(c1ccon1)N(C)Cc1cn(C)nc1-c1cccc(Cl)c1 (stereo not given) | inactive | –
54 | CCCCCOC(=O)C1=C(C)Nc2nnnn2C1c1ccccc1Cl (stereo not given) | – | -14.1% [at 30.8 µM]
55 | O=C(O)C1Nc2c(Cl)cc(Cl)c(Cl)c2C2C=CCC12 (stereo not given) | inactive | –
56 | CCOC(=O)C1C(=O)C=C(c2ccc(C)cc2)CC1c1ccccc1 (stereo not given) | – | -1.31% [at 30.8 µM]
57 | Cc1ccc(O)c(CNc2ccc(S(=O)(=O)Nc3nccs3)cc2)c1 | – | 1.37% [at 30.8 µM]
58 | Cn1c(N)c(C(=O)COC(=O)Cc2ccc(Cl)c(Cl)c2)c(=O)n(C)c1=O | inactive | –
59 | CCN(CC)S(=O)(=O)c1ccc2[nH]c(=O)cc(C(=O)Nc3ccc(C)c(S(=O)(=O)N(CC)CC)c3)c2c1 | inactive | –
60 | C[C@@H]1CCCCCCCCC(=O)OCCN1C(=O)OC(C)(C)C | inactive | –
61 | COc1ccc(NC(=O)c2cccnc2NCCc2ccccc2)cc1 | inactive | –
62 | CCCCN(CCCC)Cc1cc(=O)oc2cc(OC)ccc12 | inactive | –
63 | C=C1CC2C(=O)N(Cc3cc(OC)ccc3OC)C(C(=O)OCC)(C(=O)OCC)C1N2C(=O)OC(C)(C)C (stereo not given) | inactive | –
64 | Fc1ccc2cnc(-c3ccccc3)c(-c3ccc(C(F)(F)F)cc3)c2c1 | inactive | –
65 | CCOc1cc(/C=N/O)cc(Br)c1OCc1ccc(Cl)cc1 | inactive | –
66 | O=C1c2ccccc2C(c2nnnn2Cc2ccccc2)N1CCc1c[nH]c2ccccc12 (stereo not given) | inactive | –
67 | Cn1c2ccccc2c2cc(/C=N/NC(=O)c3cc(O)cc(O)c3)ccc21 | inactive | –
68 | CC1=NN(c2nc(-c3ccccc3)cs2)C(=O)C1 | inactive | –
69 | COC1OC(c2ccccc2)=C(c2cnc(N)nc2)c2ccc(F)cc21 (stereo not given) | – | -3.58% [at 30.8 µM]
70 | O=C(O)CN1C(=O)/C(=C\c2cc(Br)ccc2OCc2ccccc2Cl)SC1=S | inactive | –
